# According to PubChem BioAssay (NCI):
# About 83,000 compounds went through this panel and 20% of them were active in at least one assay; those are over-represented in the sample as a whole.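 Single-concentration screen, 48 h exposure, 96-well plates. Endpoint: percent growth. Below 10 = active.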 Values without a mark were called inactive. Calls of active or inactive are those of the source.
# Test system: DU-145 prostate
# Assay: NCI-60 one-dose screen, 48 h (100 = growth as untreated, 0 = no growth, -100 = all killed)
# Details: 10 µM unless noted
row,SMILES,growth
1,COc1ccc(-c2nn(-c3ccccc3)cc2/C=C/C(=O)c2ccc(NC(=O)CCCCCCC(=O)NO)cc2)cc1,97.6%
2,O=C(NCCCNc1cc(-c2cn(-c3ccccc3)nc2-c2cccc(O)c2)ccn1)Nc1cccc(C(F)(F)F)c1,66.9%
3,Cc1[nH]nc2ccc(-c3nc4cnc(N5CCN(C)CC5)cn4c3Nc3ccc(F)cc3Br)cc12,51.8%
4,O=C(/C=C/c1cccc(O)c1)c1ccc(O)cc1,15.8%
5,C#Cc1ccc(NC(=O)c2ccc(/C=C/C(=O)c3nccn3C)cc2)c(F)c1,27.5%
6,O=C(Nc1ccc(F)cc1)c1cc(-c2ccc(F)cc2F)ccc1O,16%
7,Oc1ccc(CSc2nnc(-c3ccc(Oc4ccccc4)cc3)o2)c2cccnc12,45.6%
8,Cc1ccc(NC(=O)c2ccc(CN3CCN(C)CC3)c(C(F)(F)F)c2)cc1Oc1ccc(-c2[nH]nc3ncnc(N)c23)cc1,95.3%
9,N#Cc1c(NC(=O)c2ccccc2C(F)(F)F)sc2c1CCC(=O)C2,33.8%
10,CCN(CC)c1ccc2cc(C(=O)NCCOCCOCCOCCn3cc(CCC(=O)Nc4ccc(C(=O)c5ccc(NC(=O)OC(C)(C)C)cc5)cc4)nn3)c(=O)oc2c1,61.8%
11,CS(=O)(=O)c1ccc(-c2nn(-c3ccccc3)cc2/C=N/NC(=O)c2ccncc2)cc1,88.8%
12,Cc1ccc(S(=O)(=O)N/N=C/c2cn(-c3ccc(F)cc3)nc2-c2ccc(S(C)(=O)=O)cc2)cc1,114%
13,CS(=O)(=O)c1ccc(-c2nn(-c3ccccc3)cc2/C=C/C(=O)c2ccc(Br)cc2)cc1,100%
14,O=C(NCCCNc1cc(-c2cn(-c3ccccc3)nc2-c2cccc(O)c2)ccn1)Nc1ccc(F)cc1,31.4%
15,CN1C(=O)N(C)C2C1NN=c1s/c(=C\c3ccccn3)c(=O)n12 (stereo not drawn),108%
16,Fc1ccc(-c2cc3nc(C(Cl)Cl)nc(-c4cccs4)n3n2)cc1,-21.8% (active)
17,COc1ccc([C@H]2c3[nH]c4ccccc4c3C[C@@H]3C(=O)N(C4CCN(Cc5ccccc5)CC4)CC(=O)N23)c(OC)c1,86.3%
18,Cn1ccnc1C(=O)/C=C/c1ccc(C(=O)Nc2ccc(NC(=O)CCNC(=O)c3csc(Br)n3)cc2)cc1,11.9%
19,Cc1nn(-c2ccccc2)cc1/C=N/Nc1nc(Nc2ccccc2)nc(Nc2ccc(S(N)(=O)=O)cc2)n1,9.14% (active)

row,SMILES,growth
1,COCCC[C@H]1O[C@@](O)([C@H](C)[C@@H]2CC(OC)C(O)/C=C(C)/C=C(C)/C=C(\C)C(OC3O[C@@H](C)[C@H](O)C(O)[C@@H]3O)C(C)/C=C(C)/C=C(OC)/C=C(\C)C(=O)O2)C(OC)C(O)[C@]1(C)O[C@H]1C[C@@H](O)[C@H](O[C@H]2C[C@](C)(O)[C@H](O)C(C)O2)C(C)O1 (stereo partly drawn),48.5%
2,COc1ccc(N2C(=O)c3cc(OC)c(OC)cc3NC2SCc2ccccc2)cc1 (stereo not drawn),110%
3,Cc1cc2nc(C(Cl)Cl)nc(-c3ccco3)n2n1,-12.5% (active)
4,COc1ccc(S(=O)(=O)NCCCNc2nccc(-n3cnc4ccccc43)n2)cc1,100%
5,O=C(NCCCNc1cc(-c2cn(-c3ccccc3)nc2-c2cccc(O)c2)ccn1)Nc1cc(C(F)(F)F)cc(C(F)(F)F)c1,95.8%
6,Cc1ccc(NC(=O)c2ccc(CN3CCN(C)CC3)c(I)c2)cc1Oc1ccc(-c2[nH]nc3ncnc(N)c23)cc1,99.6%
7,Cc1ccc(-n2cc(/C=C/C(=O)c3ccc(S(C)(=O)=O)cc3)c(-c3ccc(S(C)(=O)=O)cc3)n2)cc1,104%
8,COc1cc(/C=C/C(=O)c2ccc(NC(=O)CSc3nnc(-c4ccc5nc(-c6ccccc6)[nH]c5c4)o3)cc2)cc(OC)c1OC,91%
9,O=c1oc2ccc(-c3ccc(F)cc3F)cc2c(=O)n1-c1cccc(C(F)(F)F)c1,15.6%
10,C#CCOc1ccccc1C(Nc1ccccc1)c1nnnn1C1CCCCC1 (stereo not drawn),105%
11,NCCN1CCN(c2nc(-c3ccccc3)nc3nc(-c4ccccc4)oc23)CC1,-79% (active)
12,CN1C(=O)N(C)C2Nn3c(s/c(=C\c4ccccn4)c3=O)=NC21 (stereo not drawn),111%
13,CNC(=O)c1cc(N2CCc3cc(NC(=O)Nc4ccc(Cl)c(Cl)c4)ccc32)ccn1,97.1%
14,NS(=O)(=O)c1ccc(-n2cc(CC=O)nn2)cc1,107%
15,COc1ccc(N)cc1C(=O)Nc1cccc(-c2cc(=O)c3c(OC)c(OC)c(OC)cc3o2)c1,59.1%
16,O=C(CSc1nnc(-c2ccc(Cl)cc2)n1-c1ccccc1)Nc1ccc(F)cc1,93%
17,O=C(c1cccc(F)c1)n1ccc2cc(NC(=S)Nc3cccnc3)ccc21,102%
18,O=C(O)c1ccc(-n2cc(CNc3ccc(Cl)cc3)c(-c3ccc(F)cc3)n2)cc1,103%
19,CCC(CC)N1C(=O)/C(=c2\sc3n(c2=O)C2C(NN=3)N(CC)C(=O)N2CC)c2ccccc21 (stereo not drawn),7.43% (active)
